Test results from PubChem BioAssay (Tox21).
Calls of active or inactive are those of the source. Calls come from the whole dose curve; as a rule, active = well fitted activation curve with a large enough effect in the repeat runs; inconclusive = weak or mixed curves; inactive = flat fitted curve, though single readings scatter.

Assay: Caspase-3/7 induction in CHO-K1 cells by small molecules, qHTS assay (AID 1346980); note: nearly all actives have a fitted effect of over 15% in size
Conditions: CHO-K1 caspase-3/7 induction, Caspase-Glo luminescence, 17 h; series mostly up to 92.4 µM
From the text: National Center for Advancing Translational Sciences [NCATS]
NIH Chemical Genomics Center [NCGC]
U.S. Environmental Protection Agency [EPA]
National Institutes of Environmental Health Sciences [NIEHS]
National Toxicology Program [NTP]
Apoptosis is a process of programmed cell death and plays a central role in the development of multicellular organisms. It is a highly regulated process and induces cell death by activating caspases, which are the members of cysteine aspartic acid-specific protease (caspase) family. Caspases involved in apoptosis are classified by their mechanism of action as initiator caspases (caspase-2, -8, -9 and -10) and executioner caspases (caspase-3, -6, and -7). Inhibition of apoptosis results in number of cancers, autoimmune diseases, inflammatory diseases and viral infection. To identify small molecule compounds that induce apoptosis, a homogeneous, luminescent Caspase-Glo 3/7 assay was used. Wild type CHO-K1 cells were used to screen Tox21 libraries for identifying caspase-3/7 activity inducers.
CHO-K1 cells were dispensed at 1,500 per well in 5uL of culture medium into white solid bottom 1536-well plates (Corning Life Sciences, Corning, NY) using a Multidrop Combi (Thermo Scientific, Waltham, MA) dispenser. The assay plates were incubated at 37 C and 5% CO2 for 5hr, and then 23nL of compounds dissolved in DMSO and positive control were transferred using a Pintool station (Wako, San Diego, CA). The assay plates were incubated at 37C and 5% CO2 for 17hr. For caspase-3/7 activity read, 4uL of Caspase-Glo 3/7 reagent (Promega Corporation, Madison, WI) was added to each well of the assay plates using Flying Reagent Dispenser (FRD, Aurora Discovery, San Diego, CA) and incubated the assay plates at room temperature for 30min. The luminescence signal was quantified using a ViewLux plate reader (Perkin Elmer, Shelton, CT).
In the case of CCCCCCCCCCCCS, the outcome was “inactive”. With Cc1ccc2oc(=O)ccc2c1 the outcome was “inactive”. In the case of CN(C)CCC(c1ccccc1)c1ccccn1 (stereo not given), the outcome was “inactive”. With CC(C)CC(=O)CC(C)C the outcome was “inactive”. For N[C@@H](Cc1cc(I)c(Oc2cc(I)c(O)c(I)c2)c(I)c1)C(=O)O, the outcome was “inactive”. With NNc1nncc2ccccc12 the outcome was “inactive”. With O=C(O)CC(C(=O)O)C(CC(=O)O)C(=O)O (stereo not given) the outcome was “inactive”. In the case of Nc1ccccc1[N+](=O)[O-], the outcome was “inactive”. With CC(=O)Nc1ccccc1 the outcome was “inactive”. With CSCCC=O the outcome was “inactive”. For CCCCCCCCCC, the outcome was “inactive”. With CC1=CCC2CC1C2(C)C (stereo not given) the outcome was “inactive”. With O=C=NCCCCCCN=C=O the outcome was “inactive”. For CC1=C(C)S(=O)(=O)CCS1(=O)=O, the outcome was “inactive”. For O=P(OC(CCl)CCl)(OC(CCl)CCl)OC(CCl)CCl, the outcome was “inactive”. For c1c[nH]cn1, the outcome was “inactive”. With COc1ccc2cc([C@H](C)C(=O)O)ccc2c1 the outcome was “inactive”. In the case of CCCCC(CC)COC(=O)C(C#N)=C(c1ccccc1)c1ccccc1 (stereo not given), the outcome was “inactive”. With C/C=C1/CC2C=CC1C2 (stereo not given) the outcome was “inactive”. For COc1ccc(Cl)cc1C(=O)NCCc1ccc(S(=O)(=O)NC(=O)NC2CCCCC2)cc1, the outcome was “inactive”. With C[C@H]1C[C@@H]2[C@H]([C@@H](O)C[C@@]3(C)[C@H]2CC[C@]3(O)C(=O)CO)[C@@]2(C)C=CC(=O)C=C12 the outcome was “inactive”. With CCCCCOC(C)=O the outcome was “inactive”. For CCCCC(CC)COC(=O)CS (stereo not given), the outcome was “inactive”. For COS(C)(=O)=O, the outcome was “inactive”. With Cc1cnc(C(=O)NCCc2ccc(S(=O)(=O)NC(=O)NC3CCCCC3)cc2)cn1 the outcome was “inactive”. With CC(C)(N)CO the outcome was “inactive”. In the case of Cc1ccc(S(N)(=O)=O)cc1, the outcome was “inactive”. For CCCCC(CC)COC(=O)CCCCC(=O)OCC(CC)CCCC (stereo not given), the outcome was “inactive”. In the case of FC(F)(F)c1ccc(Cl)c(Cl)c1, the outcome was “inactive”. With CCC(O)OC(O)CC (stereo not given) the outcome was “inactive”. In the case of CCCCOC(=O)COc1ccc(Cl)cc1Cl, the outcome was “inactive”. For COc1cc(Cc2cnc(N)nc2N)cc(OC)c1OC, the outcome was “inactive”. In the case of CC[C@H](C)C(=O)O[C@H]1C[C@@H](C)C=C2C=C[C@H](C)[C@H](CC[C@@H]3C[C@@H](O)CC(=O)O3)[C@H]21, the outcome was “inactive”. For C[C@H]1C[C@H]2[C@@H]3CCC4=CC(=O)C=C[C@]4(C)[C@@]3(F)[C@@H](O)C[C@]2(C)[C@@]1(O)C(=O)CO, the outcome was “inactive”. For CCOC(=O)NNc1nncc2ccccc12, the outcome was “inactive”. For CCCCCCCCCCCCc1ccccc1, the outcome was “inactive”. With CCN(CC)c1ccc(C(=O)c2ccccc2C(=O)O)c(O)c1 the outcome was “inactive”. With C=C(C)C(=O)Nc1ccc(Cl)c(Cl)c1 the outcome was “inactive”. For COc1ccc(NC(C)=O)cc1N, the outcome was “inactive”. In the case of CCCCCC(N)=O, the outcome was “inactive”.
